The panel holds about 79,000 compounds, 15% with a hit somewhere; the sample as a whole holds those more often. Activity calls are given as the source filed them. No stated cut-off is given here; in the data, active means growth inhibition above about 70%; inactive means the rest.
Tests used:
[1] = NCI Yeast Anticancer Drug Screen. Data for the mec2-1 strain (AID 157); details: S. cerevisiae mec2-1 strain, stronger effect = higher value
How it was run: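 mec2-1 yeast strain, carrying an alteration in DNA damage repair or cell cycle control, was exposed to compounds; growth inhibition was measured relative to vehicle-treated controls.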

[2] = NCI Yeast Anticancer Drug Screen. Data for the rad14 strain (AID 159);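 further: 0% = growth of vehicle-treated control cultures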; details: S. cerevisiae rad14 strain growth inhibition, stronger effect = higher value
How it was run: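 Yeast cells carrying a defined DNA-repair defect were exposed to compounds, and growth inhibition was calculated relative to vehicle-treated control cultures.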

[3] = NCI Yeast Anticancer Drug Screen. Data for the sgs1 mgt1 strain (AID 161);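 further: 0% = growth of cultures given vehicle only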; details: S. cerevisiae sgs1 mgt1 strain, stronger effect = higher value
How it was run: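 Compounds are added to genetically altered yeast, and growth is compared with cultures given vehicle alone to give percent inhibition.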

[4] = NCI Yeast Anticancer Drug Screen. Data for the CLN2oe strain (AID 163);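 further: 0% = growth of vehicle-only control cultures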; details: S. cerevisiae CLN2oe strain, stronger effect = higher value
How it was run: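 Yeast cells carrying a defined cell-cycle control alteration were exposed to test compounds. Growth inhibition was scored against vehicle-treated control cultures.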

[5] = NCI Yeast Anticancer Drug Screen. Data for the cln2 rad14 strain (AID 165);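 further: 0% = growth equal to vehicle treated cultures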; details: S. cerevisiae cln2 rad14 strain, stronger effect = higher value
How it was run: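 Yeast carrying cln2 and rad14 alterations (cell cycle control and DNA damage repair) were exposed to compounds. Growth inhibition was measured against vehicle-treated controls.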

[6] = NCI Yeast Anticancer Drug Screen. Data for the bub3 strain (AID 167); details: S. cerevisiae bub3 mutant strain, stronger effect = higher value
How it was run: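 Compounds were applied to a genetically altered yeast strain carrying a cell-cycle control defect. Growth inhibition was scored against vehicle-treated controls.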

[7] = NCI Yeast Anticancer Drug Screen. Data for the wt2 strain (AID 169);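 further: 0% = growth of vehicle-treated yeast cultures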; details: S. cerevisiae wt2 strain growth inhibition, stronger effect = higher value
How it was run: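 Yeast cells were exposed to test compounds, and growth inhibition was measured relative to vehicle-treated controls.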

[8] = NCI Yeast Anticancer Drug Screen. Data for the mlh1 strain (AID 171);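 further: 0% = growth of vehicle-treated control cultures of the same strain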; details: S. cerevisiae mlh1 strain growth inhibition, stronger effect = higher value
How it was run: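 Yeast carrying a defined genetic alteration in DNA damage repair or cell cycle control were exposed to test compounds. Growth inhibition was measured relative to vehicle-treated controls.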

[9] = NCI Yeast Anticancer Drug Screen. Data for the sgs1 strain (AID 173);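 further: 0% = growth of vehicle-only control cultures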; details: S. cerevisiae sgs1 mutant, stronger effect = higher value
How it was run: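 Yeast mutant strains carrying defined defects in DNA damage repair or cell cycle control were exposed to test compounds. Growth inhibition was scored against vehicle-treated controls.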

[10] = NCI Yeast Anticancer Drug Screen. Data for the mlh1 rad18 strain (AID 175); details: S. cerevisiae mlh1 rad18 strain growth inhibition, stronger effect = higher value
How it was run: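 Growth inhibition of the yeast strain was measured after compound exposure and expressed relative to vehicle-treated controls. The strain carries defined defects in DNA damage repair.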

[11] = NCI Yeast Anticancer Drug Screen. Data for the rad18 strain (AID 177); details: S. cerevisiae rad18 mutant growth inhibition, stronger effect = higher value
How it was run: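 Yeast carrying a defined DNA damage repair alteration were exposed to compounds. Growth inhibition was expressed relative to vehicle-treated controls.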

[12] = NCI Yeast Anticancer Drug Screen. Data for the rad52 strain (AID 147);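 further: 0% = growth of vehicle-treated control cultures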; details: S. cerevisiae rad52 mutant growth inhibition, stronger effect = higher value
How it was run: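 Yeast strain carrying a DNA damage repair alteration was exposed to test compounds. Growth inhibition was measured relative to vehicle-treated controls.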

[13] = NCI Yeast Anticancer Drug Screen. Data for the wt1 strain (AID 149);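 further: 0% = growth of vehicle-treated wt1 cultures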; details: S. cerevisiae wt1 strain (SPY 50644) growth inhibition, stronger effect = higher value
How it was run: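 Yeast wt1 strain exposed to compounds; growth inhibition measured relative to vehicle-treated controls.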

[14] = NCI Yeast Anticancer Drug Screen. Data for the rad50EPP+ strain (AID 151);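 further: 0% = growth of vehicle-treated control cultures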; details: S. cerevisiae rad50 mutant strain, stronger effect = higher value
How it was run: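 Yeast strain carrying rad50 alteration (rad50EPP+) exposed to compounds; growth inhibition measured relative to vehicle-treated controls.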

[15] = NCI Yeast Anticancer Drug Screen. Data for the mgt1 strain (AID 153); details: S. cerevisiae mgt1 mutant growth inhibition, stronger effect = higher value
How it was run: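 Yeast mgt1 strain (DNA repair/cell-cycle alteration panel) exposed to compounds; growth inhibition measured relative to vehicle-treated controls.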

[16] = NCI Yeast Anticancer Drug Screen. Data for the rad50 strain (AID 155);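 further: 0% = growth of vehicle-only cultures of the same strain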; details: S. cerevisiae rad50 strain growth inhibition, stronger effect = higher value
How it was run: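 Yeast carrying a defined DNA repair defect were exposed to test compounds, and growth was compared with vehicle-treated controls to give percent inhibition.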

[17] = at 5.0 µM (retest, dose inferred, filed as 0.5)
[18] = at 50.0 µM (retest, dose inferred, filed as 5.0)

Measured: growth inhibition

COc1cc(O)c2c(c1O)C(=O)c1cc(C)ncc1C2=O
inactive: [1]; [17] 8% | [1]; at 11.0 µM 9% | [1]; at 33.0 µM 9% | [1]; [18] 44% | [1]; at 50.0 µM 23.2% | [1]; at 100.0 µM 23% | [2]; at 1.2 µM 31% | [2]; at 3.7 µM 47% | [3]; [17] 9% | [3]; at 50.0 µM 69.9% | [4]; at 1.2 µM 16% | [4]; at 3.7 µM 11% | [4]; at 11.0 µM 5% | [4]; at 33.0 µM 10% | [4]; at 100.0 µM 12% | [5]; [17] 1% | [5]; [18] 12% | [5]; at 50.0 µM 18.9% | [6]; at 1.2 µM 14% | [6]; at 3.7 µM 13% | [6]; [17] 5% | [6]; at 11.0 µM 26% | [6]; at 33.0 µM 51% | [6]; [18] 42% | [7]; at 1.2 µM 39% | [7]; at 3.7 µM 60% | [8]; at 1.2 µM 7% | [8]; at 3.7 µM 21% | [8]; at 11.0 µM 41% | [8]; at 33.0 µM 54% | [9]; at 1.2 µM 12% | [9]; at 3.7 µM 29% | [10]; [17] 17% | [10]; at 50.0 µM 64.8% | [11]; at 1.2 µM 4% | [11]; at 3.7 µM 21% | [11]; at 11.0 µM 28% | [11]; at 33.0 µM 40% | [11]; at 100.0 µM 60%
active: [2]; at 11.0 µM 70% | [2]; at 33.0 µM 91% | [2]; at 100.0 µM 94% | [3]; [18] 84% | [6]; at 50.0 µM 75.9% | [6]; at 100.0 µM 73% | [7]; at 11.0 µM 83% | [7]; at 33.0 µM 91% | [7]; at 100.0 µM 95% | [8]; at 100.0 µM 87% | [9]; at 11.0 µM 77% | [9]; at 33.0 µM 88% | [9]; at 100.0 µM 84% | [10]; [18] 83%

CN(C)CCNC(=O)c1cccc2c1Oc1c(cccc1[N+](=O)[O-])O2
inactive: [12]; at 1.2 µM -20% | [12]; at 3.7 µM -21% | [12]; at 11.0 µM -12% | [12]; at 33.0 µM 59% | [13]; at 1.2 µM -13% | [13]; at 3.7 µM -20% | [13]; at 11.0 µM -14% | [13]; at 33.0 µM -12% | [13]; at 100.0 µM 29% | [14]; at 1.2 µM 0% | [14]; at 3.7 µM 9% | [14]; at 11.0 µM 3% | [14]; at 33.0 µM 26% | [14]; at 100.0 µM 68% | [15]; at 1.2 µM 9% | [15]; at 3.7 µM 17% | [15]; at 11.0 µM 16% | [15]; at 33.0 µM 30% | [15]; at 100.0 µM 60% | [16]; at 1.2 µM 6% | [16]; at 3.7 µM 10% | [16]; [17] 29% | [16]; at 11.0 µM 24% | [16]; at 50.0 µM 32.6% | [1]; at 1.2 µM -12% | [1]; at 3.7 µM -23% | [1]; [17] -7% | [1]; at 11.0 µM -20% | [1]; at 33.0 µM -9% | [1]; [18] 16% | [1]; at 50.0 µM 7.85% | [1]; at 100.0 µM 56% | [2]; at 1.2 µM -12% | [2]; at 3.7 µM -12% | [2]; at 11.0 µM -10% | [2]; at 33.0 µM -8% | [2]; at 100.0 µM 40% | [3]; [17] 11% | [3]; [18] 16% | [3]; at 50.0 µM 11.5% | [4]; at 1.2 µM 24% | [4]; at 3.7 µM 12% | [4]; at 11.0 µM 20% | [4]; at 33.0 µM 6% | [4]; at 100.0 µM 58% | [5]; [17] 47% | [5]; [18] 38% | [5]; at 50.0 µM 14.4% | [6]; at 1.2 µM 25% | [6]; at 3.7 µM 31% | [6]; [17] 20% | [6]; at 11.0 µM 13% | [6]; at 33.0 µM 26% | [6]; [18] 29% | [6]; at 50.0 µM 0.95% | [7]; at 1.2 µM -37% | [7]; at 3.7 µM -27% | [7]; at 11.0 µM -40% | [7]; at 33.0 µM -37% | [7]; at 100.0 µM 26% | [8]; at 1.2 µM 15% | [8]; at 3.7 µM 13% | [8]; at 11.0 µM 18% | [8]; at 33.0 µM 38% | [9]; at 1.2 µM -10% | [9]; at 3.7 µM 2% | [9]; at 11.0 µM -1% | [9]; at 33.0 µM 2% | [9]; at 100.0 µM 48% | [10]; [17] 15% | [10]; [18] 29% | [10]; at 50.0 µM 18.4% | [11]; at 1.2 µM -3% | [11]; at 3.7 µM 0% | [11]; at 11.0 µM -5% | [11]; at 33.0 µM 13% | [11]; at 100.0 µM 69%
active: [12]; at 100.0 µM 93% | [16]; at 33.0 µM 76% | [16]; [18] 72% | [16]; at 100.0 µM 95% | [6]; at 100.0 µM 74% | [8]; at 100.0 µM 75%

Source: PubChem BioAssay (NCI)
